Laboratory results taken from the supplement of paper PMC10646978.
± gives the standard deviation.

What was measured:
Conditions in all cases: modulator concentration 10 µM
[1] = test system: RAW-Dual (murine macrophage reporter line); assay: NF-kB reporter (SEAP) activity fold change vs agonist alone; higher = enhanced NF-kB activity
How it was run: (§1)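 RAW-Dual murine macrophage reporter cells were seeded at 50 000 per well in 384-well plates and pre-incubated 1 hour at 37 °C with compound pin-transferred to 10 μM final. After 1 hour, a PRR agonist was added and cells incubated overnight. Supernatant NF-κB (SEAP, QUANTI-Blue, 620 nm absorbance) and IRF (Lucia luciferase, QUANTI-Luc, luminescence) signals were divided by the mean agonist-only control on the same plate to give fold change. Two replicate plates were averaged, with errors by propagation.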

[2] = test system: RAW-Dual (murine macrophage reporter line); assay: IRF reporter (Lucia luciferase) activity fold change vs agonist alone; higher = enhanced IRF activity
How it was run: as §1

[3] = test system: RAW-Dual (murine macrophage reporter line); assay: viability score (confluency relative to resting cells, overnight) (fraction); higher = more viable, active = viable (0.7 or more)
How it was run: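 A compound met the cutoff when both of two confluency masks exceeded 70% of resting cells. Those masks were made with IncuCyte software from IncuCyte images of RAW-Dual macrophages treated overnight at 10 μM final. This is the basis of the viability score, which is confluency relative to resting cells.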

[4] = agonist: CpG ODN 1826 0.5 ug/mL

SMILES	NF-kB reporter [1, 4]	NF-kB reporter ([1]; agonist: LPS 0.1 ug/mL)	NF-kB reporter ([1]; agonist: MPLA […])	IRF reporter ([2]; agonist: 3'3'-cGAMP 10 ug/mL)	IRF reporter ([2]; agonist: LPS 0.1 ug/mL)	IRF reporter ([2]; agonist: MPLA […])	viability score [3]
CC(C)=CCC/C(C)=C/CC/C(C)=C/CSc1ccccc1C(=O)O	1.32 ± 0.071	0.929 ± 0.074	2.18 ± 0.19	0.18 ± 0.011	0.52 ± 0.084	0.721 ± 0.16	0.902 (active)
O=C(NCc1ccco1)C(=Cc1ccc(-c2ccccc2Cl)o1)NC(=O)c1ccccc1	0.57 ± 0.044	0.745 ± 0.052	0.791 ± 0.07	0.476 ± 0.022	0.859 ± 0.07	0.942 ± 0.11	0.996 (active)
CC(=NNC(=O)COc1ccc(Cl)cc1[N+](=O)[O-])c1cccc(Br)c1	0.961 ± 0.091	1.11 ± 0.064	0.89 ± 0.053	0.983 ± 0.032	1.47 ± 0.22	1.19 ± 0.22	1 (active)
COc1ccc(Cc2nnc(C3CCN(S(C)(=O)=O)CC3)s2)cc1	0.978 ± 0.069	1.04 ± 0.085	0.93 ± 0.12	1.06 ± 0.093	1.25 ± 0.076	1.09 ± 0.13	0.994 (active)
Cl.Clc1ccccc1CN1CCc2sccc2C1	0.93 ± 0.092	0.952 ± 0.11	0.916 ± 0.024	0.902 ± 0.05	1.01 ± 0.14	1.1 ± 0.25	0.992 (active)
CCOc1ccc(C=C2SC(=S)N(C)C2=O)cc1	0.96 ± 0.075	1.01 ± 0.072	0.905 ± 0.073	0.962 ± 0.049	1.39 ± 0.15	1.3 ± 0.23	1.01 (active)
COc1ccc(C2=NN(C(=O)c3ccc(Br)cc3)C(c3nc4ccccc4[nH]3)C2)cc1 (stereo not drawn)	0.994 ± 0.087	1.1 ± 0.12	0.867 ± 0.07	0.92 ± 0.049	1.16 ± 0.092	1.1 ± 0.34	0.986 (active)
CC1(C)CC(NC(=O)c2cccnc2-c2nc3ccccc3s2)CC(C)(C)N1	0.747 ± 0.078	0.964 ± 0.083	0.948 ± 0.19	0.892 ± 0.048	1.06 ± 0.067	1.12 ± 0.09	0.998 (active)
COc1cc2c(cc1OC)C(=O)NC1(CCCC1)C2	1.24 ± 0.095	0.958 ± 0.073	0.959 ± 0.092	0.819 ± 0.05	0.872 ± 0.11	0.911 ± 0.17	1.02 (active)
CN1CCN(c2ccc3nc(-c4c(N)c5c(F)cccc5[nH]c4=O)[nH]c3c2)CC1	0.277 ± 0.1	1.19 ± 0.35	1.39 ± 0.59	0.0238 ± 0.0011	0.491 ± 0.07	0.197 ± 0.015	0.799 (active)
COc1ccc(S(=O)(=O)NNc2ccc([N+](=O)[O-])cc2[N+](=O)[O-])cc1	1.21 ± 0.07	0.864 ± 0.059	0.777 ± 0.05	0.342 ± 0.025	1.22 ± 0.19	1.34 ± 0.14	0.962 (active)
COc1cc(C=Cc2nc3ccccc3nc2O)cc(OC)c1	1.06 ± 0.054	1.06 ± 0.099	1.09 ± 0.074	0.565 ± 0.029	0.834 ± 0.087	1.08 ± 0.29	0.872 (active)
Cc1ccc(Nc2nc(N3CCOCC3)nc(N3CCN(c4ccccc4)CC3)n2)cc1	0.454 ± 0.029	1.05 ± 0.084	1.98 ± 0.059	0.711 ± 0.027	1.4 ± 0.067	1.9 ± 0.18	0.996 (active)
CNCCC[C@]12CC[C@H](c3ccccc31)c1ccccc12 [Prestw-346]	0.726 ± 0.082	0.842 ± 0.063	0.93 ± 0.095	1.12 ± 0.07	1.41 ± 0.14	1.59 ± 0.26	0.962 (active)
